The results in this text go back to article PMC12136788.

In all, about 5,800 sequences were measured (“enrichment r”: median about 0.68, highest 2% from about 11 on). The list comes from a sample in which the highest values are over-represented; it also holds similar and randomly drawn sequences.

T1: UNK ZnF1-6 (called full-length) (human, UniProt Q9C0B0 30-357)
T1 sequence: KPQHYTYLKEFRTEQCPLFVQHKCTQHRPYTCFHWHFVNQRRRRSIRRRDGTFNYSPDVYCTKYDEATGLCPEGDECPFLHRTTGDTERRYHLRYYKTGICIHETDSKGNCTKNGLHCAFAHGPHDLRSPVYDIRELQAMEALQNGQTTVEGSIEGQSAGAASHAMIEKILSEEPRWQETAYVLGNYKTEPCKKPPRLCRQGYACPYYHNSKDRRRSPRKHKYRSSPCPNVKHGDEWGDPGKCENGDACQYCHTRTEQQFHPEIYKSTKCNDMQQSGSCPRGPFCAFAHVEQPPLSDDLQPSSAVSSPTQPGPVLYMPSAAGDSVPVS

B1: chr19:44386474:44388102:-|CDS|ENSG00000267508|control|control|control (ssRNA)
RNA: GGGAGUUCUACAGUCCGACGAUCGGCAUGUGGUAAGGGCUUCAGUCGUAAUUCAUACCUCCUUGCCCAUCAGAGAGUGCAUAUAGAUGAGACACAGUACACACACUGUGAGCGUGGAAAGGACCUUCUGACUCAUCAAAGACUCAACAGAGGAUUGAGCAUCA
B2: ENSG00000198589:be:win_1001|CDS|ENSG00000198589|bound_else_gene|NA|bound_elsewhere_windowed (ssRNA)
RNA: GGGAGUUCUACAGUCCGACGAUCUCAACACUAGCGAUACCUUUGACAAAUGUUUCCUGGGCUCAUCAGAAACAGCAGAUGCUAAUAGAGUAUUCUGUGGUCAGAUGACUGCAGUUUACCUUUUCAGUGAAGCUCUAAAUGCAGCAACAGAGGAUUGAGCAUCA
B3: chr1:114568131:114568247:-|CDS|ENSG00000116752|unk|total|mutant (ssRNA)
RNA: GGGAGUUCUACAGUCCGACGAUCUUCCCGUUGGGUAUCCCUGGUCAGUAAGAAUUAUGAGAUUGAACGGACUAUUGUUCAGCCCGAAAAUGAAAUCUAUCAAAUUAAGCAGCAACAUGGAGAGGCAAACAAAGAAAACAUCCGCAACAGAGGAUUGAGCAUCA
B4: chr11:85659139:85659240:-|3pUTR|ENSG00000137504|msi1|FALSE|unique (ssRNA)
RNA: GGGAGUUCUACAGUCCGACGAUCGUCUGAUUUAGUAAAAUUUUAAAGCUAAAUAAUCUGAUGACUCUUGAAAGUUUAAUUGGUAGUAUGACAUUUAUGUUUUUUUCCCCCAGACUCACAGCCAAUACAAAGUUUUGAGACUCCCAACAGAGGAUUGAGCAUCA
B5: ENSG00000124766:be:win_2851|3pUTR|ENSG00000124766|bound_else_gene|NA|bound_elsewhere_windowed (ssRNA)
RNA: GGGAGUUCUACAGUCCGACGAUCUAAUCAGAUGCCAUUUUAUAUGUGGACGUAUUUAUACUGGCCAAACAUAUUUUUUCUUUUGUCCCUUUUUUUCUUUCCUUUCUUUUUACUUCCUUUAUUUCUUUAUUCCUUCCUUUUCCUCAACAGAGGAUUGAGCAUCA
B6: chr2:27041412:27041530:+|3pUTR|ENSG00000119777|msi1_unk|FALSE|overlapping (ssRNA)
RNA: GGGAGUUCUACAGUCCGACGAUCACUUCAAAAUGCCCAGCCUGCCCCAAAUGCCUCUAAGCCCCUCCCUGUCCCCUCCCUUGUAGUCCUACUUCUUCCAACUUUCCAUUCCCCAUCAUGCUGGGGGUCUUGGUCACAAGGCUCCAACAGAGGAUUGAGCAUCA
B7: chr7:158693335:158693439:-|CDS|ENSG00000146918|unk|total|mutant (ssRNA)
RNA: GGGAGUUCUACAGUCCGACGAUCAAGGAAACAGAAAGAAGAAUUAUGGCAAAGGCUGAAGAAUUUAUUGACAGAUGUGUUGUCCGAAAGCCCAGUGGAUGGGUGGCAGGCCGUGGAAGCCCAGGGUGAAGACAAUAUGGAAACCAACAGAGGAUUGAGCAUCA
B8: chr12:107752058:107752159:-|CDS|ENSG00000110851|unk|FALSE|unique (ssRNA)
RNA: GGGAGUUCUACAGUCCGACGAUCUAACUCUAUAAAUGUUGAUGGUAAUACAGCAUUAUCUAUCACCAAUAACCCUUCAGCACUAGAUCCCUAUCAGUCCAAUGGAAAUGUUGGAUUAGAACCAGGCAUUGUUUCAAUAGACUCCAACAGAGGAUUGAGCAUCA
B9: chr19:38730201:38730298:+|3pUTR|ENSG00000130402|msi1_unk|FALSE|overlapping (ssRNA)
RNA: GGGAGUUCUACAGUCCGACGAUCCAGAGAAUUACUAUUUACUUUAUUAACUUACGGAUUUAUUAUAUAAAUAUAUAUUCACCUAGCAACAUAUCUCUGCCGUCUCUCCUGCUCUCAUAAUGAAGACAUAGCCGAUUCUCUGCCCAACAGAGGAUUGAGCAUCA
B10: chr7:158734047:158734148:-|3pUTR|ENSG00000117868|msi1_unk|FALSE|overlapping (ssRNA)
RNA: GGGAGUUCUACAGUCCGACGAUCCUACCCGGAACACACCCUCUCACAGACGUACCAAUGUUAUUUUUAUAAUUUCAUGGAUUUAGUUAUACAUACCUUAAUAGUUUUAUAAAAUUGUUGACAUUUCAGGCAAAUUUGGCCAAUCAACAGAGGAUUGAGCAUCA
B11: ENSG00000136451:be:win_1351|CDS|ENSG00000136451|bound_else_gene|NA|bound_elsewhere_windowed (ssRNA)
RNA: GGGAGUUCUACAGUCCGACGAUCCCAUUAUCCAUGACCUCUCCUUUAACACUCACUACCCCAGUCAACCUCCCCACCCCCGUCACUGCCCCAGUGAAUAUAGCACACCCUGUCACCAUCACAUCUCCAAUGAAUCUACCCACACAACAGAGGAUUGAGCAUCA
B12: chr2:165880514:165880799:-|CDS|ENSG00000123607|control|control|control (ssRNA)
RNA: GGGAGUUCUACAGUCCGACGAUCGAUGGCAUGGAAAUAUAGCAAUCGGACAAAUCCGGCAGUAGGUGAGUUUGGCAAUCACCUAGAUUUUUCACAGAAAAAUUAUGUUGUAUUUAUUAAUUUUCAUUUAAAUGCAUUUGAUUUCAACAGAGGAUUGAGCAUCA
B13: chr3:58425360:58425463:+|3pUTR|ENSG00000168297|unk|FALSE|unique (ssRNA)
RNA: GGGAGUUCUACAGUCCGACGAUCAGACAGCUCCUAGAAACAUUCCUCUUACAGUUCAUUUCUCUAAAGCAUUUUCUGAUUCUUAGAUAACUCCAAUUUUUGCUACCUUUAUCUUAGACAUUAACACUAUAGCCCAAAGCAUAGCAACAGAGGAUUGAGCAUCA
B14: chr14:75059847:75060235:-|three_prime_utr|ENSG00000119640|control|control|control (ssRNA)
RNA: GGGAGUUCUACAGUCCGACGAUCAACCACAUUAAAAAAAUAAAAAGGAUAACUGGAAAAUCCCAAAAUAUUUGGAAACCAUAUAGCACACUUACUUCUAAAAUUGUGGUAGAAUACAUAUAACAUAGAAAUUAUUGUUCUAACCAACAGAGGAUUGAGCAUCA

This assay addresses T1, UNK ZnF1-6 (called full-length). Description: nsRBNS (natural sequence RNA bind-n-seq); RBNS binding buffer (assumed for nsRBNS): 25 mM Tris pH 7.5, 150 mM KCl, 3 mM MgCl2, 0.01% Triton X-100, 500 ug/ml BSA, 20 U/ml SUPERase-In, 4 C; UNK is unkempt and MSI1 is Musashi-1; names of the RNAs are library labels; protein concentration not given here; high values mean tight binding.
In the case of B1, the binding signal worked out at 0.503 enrichment R. For B2, the binding signal amounted to 0.527 enrichment R. In turn, B3 yielded a binding signal of 0.717 enrichment R.

Molecule B4 gave a binding signal of 1.52 enrichment R.

Molecule B5 displayed a binding signal of 8 enrichment R. In the case of B6 it was 1.6 enrichment R; in that of B7, 1 enrichment R. Consider B8, for which the binding signal turned out to be 0.391 enrichment R.

For the molecule B9, the binding signal amounted to 20.4 enrichment R. In the case of B10, the binding signal came out at 33.1 enrichment R.

With B11, the binding signal is 1.83 enrichment R. As to B12, the binding signal stood at 0.541 enrichment R. In the case of B13 it was 3.62 enrichment R. In the case of B14 it was 2.02 enrichment R.
